The results in this text go back to PubChem BioAssay (NCI).

The panel holds about 83,000 compounds, 20% with a hit somewhere; the sample as a whole holds those more often.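 Interpretation: 100, growth as untreated; towards 0, rising growth inhibition; 0, no net growth; 0 to -100, cell death. Compounds scoring below 10 were considered active.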 Values without a mark were called inactive. Calls of active or inactive are those of the source.

The test system of the assay is OVCAR-8 ovarian. In words: NCI-60 one-dose screen, 48 h (100 = growth as untreated, 0 = no growth, -100 = all killed). The settings on record: 10 µM unless noted.
Turning to `CCOC(=O)c1cc(/C(=N\O)c2cc(OC)c(OC)c(OC)c2)n2c(C)cccc12`, the growth is 54.3%.
Turning to `Nc1c(C(=O)Nc2cccc(C(F)(F)F)c2)sc2nc3c(cc12)CCCCCC3`, the growth was -37.4% (active).
The same measure for `Cc1ccc(Cn2c(-c3cccs3)nc3ccccc32)cc1`: 82.3%.
Take `CCC(=O)Oc1ccc2c(c1)CC[C@@H]1[C@@H]2CC[C@]2(C)C[C@H](OC(=O)CC)C[C@@H]12`: the growth was 87.9%.
Consider `COc1ccc2c(c1)C(C)Cc1c(N(C)C)ncnc1N2C` (configuration not stated), for which the growth was 40.8%.
Take `Cc1cc2c(C(C)C)c(O)c(O)c(C=NCCCCCCC(=O)O)c2c(O)c1-c1c(C)cc2c(C(C)C)c(O)c(O)c(C=NCCCCCCC(=O)O)c2c1O`: the growth was 30.6%.
The same measure for `COC(=O)CCCCCCN=Cc1c(O)c(O)c(C(C)C)c2cc(C)c(-c3c(C)cc4c(C(C)C)c(O)c(O)c(C=NCCCCCCC(=O)OC)c4c3O)c(O)c12`: 18.6%.
For the compound `C=CCc1cc(Cl)cc2c(OC(C)=O)c(C(C)=O)c(-c3ccccc3)nc12`, the growth was 113%.
`CCN1C(=O)N[C@H]2[C@@H]3NC(=O)c4ccc(Cl)n4[C@@H]3C[C@]21O`: the growth was 1.27% (active).
The same measure for `CN(C)C1CCC(NC2=CC(=O)C=CC2=O)CC1` (configuration not stated): 113%; for `CN1C(=O)[C@H]2c3c1cccc3[C@@]13NC(=O)O[C@H]1[C@H](CCC3(C)C)C2(C)C`: 96.1%.
For the compound `COc1ccc(/C=C2\CCCC3=C2NC(C)=NC3c2ccc(OC)c(OC)c2)cc1OC` (configuration not stated), the growth was 3.09% (active).
For `O=C(c1ccncc1)N1N=C(c2ccc(Cl)cc2)CC1c1c[nH]c2ccccc12` (configuration not stated), the growth was 98.5%.
Regarding `Cc1nn(-c2ccc(Cl)cc2)c(=O)n1CCOc1ccccc1Cl`, the growth is 92.7%.
Take `Cc1cc2c(c(=O)o1)C(c1ccc(OC(=O)N3CCOCC3)cc1)C(C#N)=C(N)O2` (configuration not stated): the growth is 104%.
Turning to `O=C(COc1ccccc1)N1N=C(c2ccc(Cl)cc2)CC1c1c[nH]c2ccccc12` (configuration not stated), the growth is 70.4%.
Consider `CC[C@H](C)[C@H]1NC(=O)[C@@H](N[C@](C)(O)[C@@H](N)CC(C)C)[C@@H](C)OC(=O)[C@H](Cc2ccc(OC)cc2)N(C)C(=O)[C@@H]2CCCN2C(=O)[C@H](CC(C)C)NC(=O)[C@@H](C)C(=O)[C@H](C(C)C)OC(=O)C[C@@H]1O`, for which the growth is -13.6% (active).
